Drawing on PubChem BioAssay (Tox21), this text covers Potency, outcome and activity change, positive = activation for 22 molecules.

The nature of assay [1]: qHTS assay to identify small molecule agonists of H2AX (AID 1224845; active = well fitted activation curve with a large enough effect in the signal ratio in the repeat runs, not every such curve was filed as active; the % refers to the signal ratio). The procedure, abridged:
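Wild-type CHO-K1 cells, plated overnight, exposed 3hr at 37C to 15 concentrations (0.76% DMSO final). Lysed, then HTRF anti-pH2AX (S139) cryptate and anti-H2AX-d2 antibodies, 24 hr room temperature; 665/620 nm emission read.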
In general terms: qHTS replaces the single test concentration by a dilution series.

Assay [2] is described as follows: qHTS RealTime-Glo MT Cell Viability Assay in HEK293 cells - 32 hour (AID 1224868). Also: nearly all actives have a fitted effect of over 50% in size. Also: potency is read from the fitted curve at half-maximal effect. Summed up:
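Quantitative high-throughput screen of the Tox21 10K library in HEK293: cells and RealTime-Glo reagents plated together, compound added at 5 h, luminescence monitored through 40 h at 37 C.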

Assay [3] is described as follows: qHTS RealTime-Glo MT Cell Viability Assay in HepG2 cells - 40 hour (AID 1224870). Also: nearly all actives have a fitted effect of over 50% in size. Also: potency is read from the fitted curve at half-maximal effect. The procedure, abridged:
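HepG2 cells (600/well) mixed with RealTime-Glo MT reagent, settled 5 h at 37 C/5% CO2 before compound addition. Nonlytic NanoLuc luminescence from viable-cell prosubstrate reduction read repeatedly during 40 h treatment at 37 C.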

Assay [4] in a line: A CellTox Green Cytotoxicity Assay to monitor cytotoxicity in HEK293 cells - 40 hour (AID 1224871). Also: nearly all actives have a fitted effect of over 45% in size. Also: potency is read from the fitted curve at half-maximal effect. The procedure, abridged: (§1)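 Homogeneous no-lysis format: HEK293 cell suspension mixed with CellTox Green reagent, seeded, incubated 5 h at 37 C/5% CO2, then dosed by pintool with compound in DMSO.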
Assay [5] can be described thus: qHTS assay to identify small molecule agonists of H2AX - cell viability counter screen (AID 1224847; calls by dose curve; also: nearly all actives have a fitted effect of over 30% in size; also: potency is read from the fitted curve at half-maximal effect). The procedure, abridged: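 We seed wild-type CHO-K1 cells overnight, treat them for 3 hr at 37C with compounds in 15-concentration series, and quantify remaining viability by CellTiter-Glo luminescence.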
Assay [6] is described as follows: A CellTox Green Cytotoxicity Assay to monitor cytotoxicity in HEK293 cells - 0 hour (AID 1224869). Also: nearly all actives have a fitted effect of over 50% in size. Summed up: as §1
Assay [7] in a line: qHTS assay to identify small molecule agonists of the hypoxia (HIF-1) signaling pathway (AID 1224846; active = well fitted activation curve with a large enough effect in the signal ratio in the repeat runs, not every such curve was filed as active; the % refers to the signal ratio). The procedure, abridged:
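In ME-180 cells bearing an HRE-bla construct, 17 h treatment with DMSO-dissolved compounds at 37C was followed by CCF4-AM loading to quantify reporter induction.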

Assay [8] in a line: qHTS RealTime-Glo MT Cell Viability Assay in HepG2 cells - 24 hour (AID 1224867). Also: nearly all actives have a fitted effect of over 50% in size. Also: potency is read from the fitted curve at half-maximal effect. The procedure, abridged:
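Compound treatment began 5 h after plating HepG2 cells (600/well) with NanoLuc luciferase and prosubstrate. Plates stayed at 37 C for 40 h; luminescence was captured at six time points, 0 h through 40 h.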

Assay [9] is described as follows: qHTS assay to identify small molecule antagonists of the estrogen related receptor (ERR) signaling pathway from Tox21 library (AID 1224848). Also: nearly all actives have a fitted effect of over 50% in size. Also: potency is read from the fitted curve at half-maximal effect. The procedure, abridged: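 Quantitative high-throughput format: ERR reporter cells (2,000/well) pre-incubated 6 h, treated 18 h at 37 C with compounds in DMSO alongside positive and negative controls, then read by ONE-Glo luminescence.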

A short description of assay [10]: qHTS assay to identify small molecule agonists of the estrogen related receptor (ERR) signaling pathway from Tox21 library (AID 1224849; calls by dose curve; also: nearly all actives have a fitted effect of over 15% in size). The settings on record: ERR reporter cell line, ONE-Glo luciferase, 18 h. Summed up:
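Reporter cells (ERR, NTP source) treated with Tox21 10K compounds 18 h, 37 C. Readout: ONE-Glo luminescence, 30 min RT.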

Each structure is given as a SMILES string. “And” between values parts separate entries of the source, which are not always exact repeats. Equal entries are not always repeated. Records with an inconclusive call do not appear. The source holds several records for some structures; these can differ, active in one and inactive in another. The source made the active and inactive calls. Unless noted, calls follow the shape of the dose curve; as a rule, active = well fitted curve in the direction sought with a large enough effect in the repeat runs; inconclusive = weak or mixed curves; inactive = no such curve, though single readings can be large; an effect the other way counts as inactive or inconclusive.
% is scaled to controls: 0 for no effect and ±100 for the full control effect.

For the molecule `CCCc1cc(=O)[nH]c(=S)[nH]1`, the Potency result in assay [1], in assay [2], in [3] and in assay [4] was “inactive” throughout.

As for `CC1(C)S[C@@H]2[C@H](NC(=O)[C@H](N)c3ccccc3)C(=O)N2[C@H]1C(=O)O`, the Potency result in [1], in assay [5], in assay [6] and in [4] was “inactive” each time.

Regarding `O=C(O)CC(O)C(=O)O` (configuration not stated), the Potency entry in assay [1], in [8], in assay [2], in [6], in assay [3] and in assay [4] was “inactive” throughout. Besides, the molecule was called inactive in assay [7].

Regarding `C=C(C)C(=O)OCC(C)O` (configuration not stated), the Potency entry in assay [1], in assay [8], in assay [2], in assay [3] and in [4] was “inactive” each time. Further, the molecule was classed as inactive in assay [7].

Consider `CN(C)CCOC(c1ccccc1)c1ccccc1`, for which the Potency entry in assay [1], in assay [8], in assay [2], in assay [3] and in assay [4] was “inactive” in each case.

For the molecule `CCN(CC)C(=O)c1cccc(C)c1`, the call in [7] was inactive. The Potency entry in assay [5], in [9], in assay [2], in assay [3] and in assay [4] was “inactive” in each case. For the same molecule, the activity change, positive = activation in assay [10] (at 42.5 µM (top of the series)) is 5.47% (inactive); in assay [10] (at 92.4 µM (top of the series)), 0.249% (inactive) and -23.9% (inactive).

Turning to `O=S1(=O)OC(c2ccc(O)cc2)(c2ccc(O)cc2)c2ccccc21`, the outcome in [7] was inactive. The Potency result in assay [5], in assay [9], in assay [2], in [6] and in assay [4] was “inactive” in each case. The activity change, positive = activation in [10] (at 42.5 µM (top of the series)) is -3.19% (inactive); in [10] (at 92.4 µM (top of the series)) it was -32% (inactive) and -12.4% (inactive). Besides, the Potency is 49 µM (active) and inactive in assay [8]; 49 µM (active) and inactive in assay [3].

In the case of `NS(=O)(=O)O`, the Potency result in assay [1], in assay [2], in assay [6], in assay [3] and in assay [4] was “inactive” each time. Also, in assay [7], the molecule was called inactive.

Turning to `CC(=O)C(=O)O`, the Potency result in [1], in assay [5], in [2], in assay [6], in [3] and in assay [4] was “inactive” throughout. The result in [7] was inactive.

With `Cn1c(=O)c2c(ncn2C)n(C)c1=O`, in assay [7], the outcome was inactive. Also, the Potency result in assay [5], in assay [8], in [2], in assay [6], in assay [3] and in assay [4] was “inactive” in each case. For the same molecule, the Potency in [9] is 61.9 µM (active) and inactive. The activity change, positive = activation in [10] (at 42.5 µM (top of the series)) is 0.592% (inactive); in assay [10] (at 92.4 µM (top of the series)), -33.2% (inactive) and 0.518% (inactive).

`Nc1ccc(O)c([N+](=O)[O-])c1`: the result in [7] was inactive. In addition, the Potency entry in assay [5], in assay [9], in assay [6] and in assay [3] was “inactive” throughout. Besides, the activity change, positive = activation in [10] (at 92.4 µM (top of the series)) was 60.3% (active).

As for `CN(C)C(=O)Nc1ccc(Cl)c(Cl)c1`, in assay [7], the result was inactive. The Potency entry in [9], in assay [2], in assay [3] and in [4] was “inactive” throughout. For the same molecule, the activity change, positive = activation is -0.767% (inactive) in [10] (at 42.5 µM (top of the series)); -14.1% (inactive) and -8.37% (inactive) in [10] (at 92.4 µM (top of the series)).

In the case of `COc1cccc(O)c1O`, in assay [7], the outcome was inactive. The Potency result in [8], in assay [6], in [3] and in assay [4] was “inactive” each time.

With `O=CC(=O)c1ccccc1`, the outcome in assay [7] was inactive. The Potency result in assay [9], in assay [8], in assay [2] and in [3] was “inactive” throughout. In [10] (at 92.4 µM (top of the series)), the activity change, positive = activation was -0.129% (inactive).

For the molecule `COc1ccc(OC(F)(F)F)cc1CN[C@H]1CCCN[C@H]1c1ccccc1`, the result in assay [7] was inactive. Moreover, the Potency in [5] was 113 µM (active); in assay [2], 43.6 µM (active); in assay [3], 54.9 µM (active).

`CC1(C)O[C@@H]2C[C@H]3[C@@H]4CCC5=CC(=O)C=C[C@]5(C)[C@@]4(F)[C@@H](O)C[C@]3(C)[C@]2(C(=O)CO)O1`: the molecule was called inactive in assay [7]. Besides, the Potency result in assay [9], in assay [8], in [2], in [6] and in assay [3] was “inactive” each time. The activity change, positive = activation in [10] (at 42.5 µM (top of the series)) is -6.5% (inactive); in assay [10] (at 92.4 µM (top of the series)), -23.9% (inactive) and -13.8% (inactive). Besides, the Potency result in [4] was “inactive and 9.52 µM (active)”.

As to `Cc1c(C(=O)O)c(O)cc2c1C(=O)c1c(O)c([C@@H]3O[C@H](CO)[C@@H](O)[C@H](O)[C@H]3O)c(O)c(O)c1C2=O`, in assay [7], the molecule was called inactive. For the same molecule, the Potency in assay [5] was 55.3 µM (active) and 56.6 µM (active) and 31 µM (active). In addition, the Potency entry in assay [2], in assay [3] and in [4] was “inactive” throughout.

As for `NC1CCCCC1`, in [7], the molecule was classed as inactive. For the same molecule, the Potency entry in [5], in [2], in [3] and in assay [4] was “inactive” each time.

In the case of `CCN(Cc1c(F)cccc1Cl)c1c([N+](=O)[O-])cc(C(F)(F)F)cc1[N+](=O)[O-]`, the molecule was classed as inactive in assay [7]. In addition, the values for the Potency in assay [9] and in assay [2] were 61.1 µM (active) and 49 µM (active), respectively. The activity change, positive = activation in [10] (at 92.4 µM (top of the series)) is -20.2% (inactive). Besides, the Potency entry in assay [8], in [3] and in assay [4] was “inactive” each time.

Consider `Oc1ccccc1`, for which the result in assay [7] was inactive. In addition, the Potency entry in assay [2], in assay [6], in assay [3] and in [4] was “inactive” in each case.

Take `CCCCCCCC(=O)OCC(COC(=O)CCCCCCC)OC(=O)CCCCCCC`: the outcome in [7] was inactive. The Potency result in assay [2], in assay [6], in assay [3] and in assay [4] was “inactive” throughout.

Take `F[B-](F)(F)F`: the molecule was called inactive in [7]. Further, the Potency result in [5], in assay [2], in [6], in [3] and in assay [4] was “inactive” throughout.
